Compound activity deposited in PubChem by National Center for Advancing Translational Sciences (NCATS).
PLK1 PBD block: inhibitors of human PLK1 polo-box domain binding. actives 2.8% (n = 360,000). Plk1 PBD binding of FITC phosphopeptide, fluorescence polarization. Potency, µM, without a hit: max response, negative = inhibition, hits mostly inhibitors. P53350; also: series mostly up to about 57 µM; % is scaled to controls: 0 for no effect and ±100 for the full control effect; nearly all actives have a fitted effect of over 65% in size
Sfp PPTase inh: blocks B. subtilis Sfp PPTase activity. Q9F4F7. Biochemical Sfp PPTase activity, qHTS. Potency, µM, for the others: largest response in the series, negative = inhibition, hits mostly inhibitors. actives 3.5% (n = 310,000);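 also: the enzyme is Sfp with the accession as filed and its product quenches rhodamine fluorescence; 0% = enzyme reaction without inhibitor and -100% = no enzyme wells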
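Compounds were incubated with enzyme (final 15 nM) for 15 min at room temperature before substrate addition started the reaction. Fluorescence at 525 nm excitation, 598 nm emission was recorded immediately and after 30 minutes.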
G9a inh: G9a (human) methyltransferase inhibition; Q96KQ7; G9a H3K9 monomethylation, AlphaScreen, 2 h; Potency, µM (highest dose often 102 µM), for the others: top-dose activity, negative = inhibition, usual class: inhibitors; actives 8.8% (n = 350,000); AID 504332; also: % is scaled to controls: 0 for no effect and ±100 for the full control effect; nearly all actives have a fitted effect of over 75% in size
Target sequence (Q96KQ7 913-1193 limits assumed): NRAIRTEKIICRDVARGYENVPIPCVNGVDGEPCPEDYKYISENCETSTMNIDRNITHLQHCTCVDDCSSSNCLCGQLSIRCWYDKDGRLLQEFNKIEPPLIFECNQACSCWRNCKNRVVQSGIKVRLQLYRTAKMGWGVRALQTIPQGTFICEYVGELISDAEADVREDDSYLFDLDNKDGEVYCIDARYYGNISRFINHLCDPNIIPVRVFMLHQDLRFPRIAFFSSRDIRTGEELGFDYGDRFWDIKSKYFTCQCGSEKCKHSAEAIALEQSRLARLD
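Step 1: enzyme (final 20 nM) with compound, 15 min RT. Step 2: substrate peptide 500 nM and SAM 20 uM, 2 h RT. Step 3: anti-H3K9me1 antibody and AlphaScreen beads, 10 min, then plate read.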
JMJD2A Tudor: inhibitors of human JMJD2A Tudor domain; Potency, µM (doses to about 114 µM), for the others: top-dose activity change, negative = inhibition, actives largely listed as inhibitors; AlphaScreen JMJD2A-Tudor / H3K4me3 peptide binding; actives 4.4% (n = 390,000); AID 504339; O75164; also: % is scaled to controls: 0 for no effect and ±100 for the full control effect; nearly all actives have a fitted effect of over 50% in size
BAZ2B inh: blocks human BAZ2B; Q9UIF8; AlphaScreen BAZ2B-H3K14Ac peptide displacement; Potency, µM (top dose mostly 114 µM), for the others: top-dose activity change, negative = inhibition, hits mostly inhibitors; actives 4.4% (n = 360,000); also: % is scaled to controls: 0 for no effect and ±100 for the full control effect; nearly all actives have a fitted effect of over 60% in size
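BAZ2B (50 nM) with biotin-H3(5-23)K14Ac peptide (50 nM) in PBS pH 7.4, 0.01% Tween-20, preformed 30 min, then compound 30 min at room temperature; top concentration 110uM. AlphaScreen streptavidin donor/nickel chelate acceptor beads (10 ug/mL final), 20 min dark, signal read.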
HP1b binding inh: blocks HP1-beta chromodomain binding to methylated histone tails. actives 0.56% (n = 390,000). AlphaScreen HP1-beta / biotin-H3K9me3 peptide binding. AID 540317. Potency, µM (series often up to 114 µM), without a hit: at the highest dose activity change, negative = inhibition, most hits filed as inhibitors; also: nearly all actives have a fitted effect of over 70% in size
Target sequence (P83916 whole entry, looked up): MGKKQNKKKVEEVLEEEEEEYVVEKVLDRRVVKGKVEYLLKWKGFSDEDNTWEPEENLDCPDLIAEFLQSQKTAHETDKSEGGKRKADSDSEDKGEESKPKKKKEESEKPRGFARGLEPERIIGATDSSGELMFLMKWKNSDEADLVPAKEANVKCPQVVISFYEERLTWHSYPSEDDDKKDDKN
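AlphaScreen: HP1-beta (50 nM) preformed 30 min with biotin-H3(1-18)K9me3 peptide (50 nM) in PBS pH 7.4, 0.01% Tween-20. Compound added for 30 min at RT, then streptavidin donor/nickel chelate acceptor beads (10 ug/mL) for 30 min.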
Active calls of the source: *; ? = inconclusive; / = no result given; [ ] = remark or other dose. Compounds with a hit are over-represented: about 12% of the library has one in this group of screens. Calls follow the shape of the dose curve; as a rule, active = well fitted curve in the direction sought with a large enough effect; inconclusive = small, poorly fitted or top-dose-only effect, or another doubt; inactive = no such curve, though single readings can be large; an effect the other way counts as inactive or inconclusive. Potency is read from the fitted curve at half-maximal effect.

SMILES | PLK1 PBD block | Sfp PPTase inh | G9a inh | JMJD2A Tudor | BAZ2B inh | HP1b binding inh
CC(Sc1nncs1)C(=O)Nc1ccc(S(=O)(=O)Nc2ncccn2)cc1 (centres undefined) | -17% | / | / | -9% | / | 34%
CC1=NNC(=O)/C1=C\c1cn(-c2ccccc2)nc1-c1ccc(F)cc1 | 1.5µM* | 9% | 10µM* | -32% | -38% | -4%
CCOC(=O)c1[nH]c2ccc(F)cc2c1NC(=O)c1cc(OC)c(OC)c(OC)c1 | 24µM* | -4% | -44%[12.7 µM] | -22%[11.4 µM] | 3% | -9%
CC(=O)Oc1ccc(-n2c(=O)c3ccccc3c3ccccc3c2=O)cc1 | -7% | 20% | -34% | -11% | -23% | 0%
O=C1C2CC=CCC2C(=O)N1CC1CCCO1 (centres undefined) | 24µM* | 22% | -6% | ? | 2% | 4%
COc1cccc([C@H]2Oc3ccc(OC)cc3/C(=N\O[C@@H](C)c3cn([C@H](CO)Cc4ccccc4)nn3)[C@@H]2O)c1 | / | 17% | / | / | / | /
CN1/C(=C/C=C(/C#N)C(N)=O)C(C)(C)c2ccccc21 | 11% | 16% | ? | 3% | 5% | 45%
COc1ccc(OCC(=O)N2CCN(C(=O)c3cc(OC)c(OC)c(OC)c3)CC2)cc1 | / | / | -38%[59 µM] | -21% | 2% | 42%
OC[C@H]1OC(O)[C@H](O)[C@@H](O)[C@@H]1O (some centres undefined) | / | 13% | / | / | / | /
CCOC(=O)c1nn(-c2ccc(F)cc2)c2c1CC/C2=C/c1ccccc1 | -8% | 0% | 71µM* | -7% | -1% | 38%
OC1CCCN(CC(O)c2ccccc2)C1 (centres undefined) | -14% | ? | 3.2µM* | 40µM* | 50µM* | 5%
CNC(=O)COC(=O)c1cc(-c2ccco2)nc2ccccc12 | 24µM* | 28µM* | 10µM* | 20µM* | 50µM* | 45µM*
COc1ccc(C=CC(=O)c2ccc(OCc3ccccc3)c(OC)c2)cc1OC | 6% | / | / | / | / | /
CN(c1ccc(O)cc1)c1nc(-c2cccs2)cs1 | -12% | -2% | -9% | ? | -23% | ?
NCCCCCCCCCCNCCCN | / | 30% | / | / | / | /
CC(=O)Nc1ccc(S(=O)(=O)Nc2nnc(C(C)C)s2)cc1 | ? | -3% | 25µM* | -33% | ? | -2%
O=C(NCc1ccco1)/C(=C/c1ccco1)NC(=O)c1ccc(Br)o1 | -18% | ? | ? | -22% | -8% | 14%
O=C1NC(=O)/C(=C/c2ccccc2OCc2ccccc2)S1 | ? | -20% | 40µM* | -23% | -33% | 9%
COc1ccc(-c2nc3cccc(OC)c3c(=O)n2Cc2ccccc2)cc1COc1ccc(NC(C)=O)cc1 | / | / | / | 50µM* | / | /
O=S1(=O)CCN(Cc2ccccc2C(F)(F)F)CC1 | -3% | 22% | -6% | -19% | -19% | 28%
COc1ccc(-c2nnn(CC(=O)N(CC(=O)NC3CCCC3)c3ccccc3)n2)cc1OC | 3.8µM* | 11% | -2%[59 µM] | 18µM* | -20% | -13%
O=c1c(-c2ccc(O)cc2)coc2cc(O)cc(O)c12 | -9% | 16% | 18%[12.7 µM] | -15% | -8% | 27%
Cc1ccc(NNC(=O)c2cc(C)on2)c(C)c1 | -11% | -12% | 11µM* | -7% | -14% | 1%
CCOC(=O)c1c(NC(=O)c2ccco2)sc2c1CCCC2 | 27µM* | 15% | 7%[59 µM] | ? | / | -13%
Cc1ccc(SCC(=O)N/N=C/c2ccco2)cc1 | 1% | 14% | 17% | -7% | -18% | 5%
SMILES | PLK1 PBD block | Sfp PPTase inh | G9a inh | JMJD2A Tudor | BAZ2B inh | HP1b binding inh
Cc1ccc(N(C)C(=O)CN2C(=O)CCc3cc(S(=O)(=O)N4CCOCC4)ccc32)cc1 | / | / | ? | -14% | ? | 21%
Cn1cccc1CC(=O)N/N=C/c1cccc2ccccc12 | -7% | -10% | -36%[12.7 µM] | -26% | -14% | 12%
CC(NS(=O)(=O)c1ccc2c(c1)CCN2C(=O)CCCC(=O)O)c1ccccc1 (centres undefined) | / | / | -2%[59 µM] | 4% | / | 39%
COCCSc1ccccc1C(=O)Nc1cccnc1 | -5% | ? | 1.6µM* | 1% | -3% | 23%
CSc1ncccc1C(=O)Nc1ccc(OC(F)(F)F)cc1 | 34µM* | 12% | 13% | 11µM* | 0% | 20%
Cc1ccc(-c2csc(NC(=O)/C=C/c3ccco3)c2C(=O)O)cc1 | ? | 28µM* | / | ? | 79µM* | 26%
NS(=O)(=O)c1cccc(NC(=O)c2cccs2)c1 | 13µM* | 6% | 3%[12.7 µM] | -24%[11.4 µM] | -2% | -10%
O=C(c1cc2c([nH]c1=O)CCCC2)N1CCc2c([nH]c3ccccc23)C1c1ccccc1F (centres undefined) | 6% | -9% | / | ? | ? | -6%
CC(C)CC(=O)Nc1nc(=S)ss1 | 17µM* | 16µM* | 1.6µM* | ? | -36% | ?
Cc1ccc(C)c(NC(=O)CN(C)C(C)C(=O)N2CCCC2)c1 (centres undefined) | -12% | / | / | -3% | / | 0%
Cc1c(NC(=O)/C=C/c2cn(-c3ccccc3)nc2-c2ccc(F)cc2)c(=O)n(-c2ccccc2)n1C | 11µM* | 10% | ? | ? | ? | -19%
CCN1C(=O)[C@@H]2[C@H](C1=O)[C@@H]1C[C@H]3C(=O)N(CC)C(=O)[C@H]3[C@@H]3C1=C(C(=O)N1C(=O)O/C(=N\CC4CC4)[C@]31C)[C@@H]2C | / | 17% | / | / | / | /
COc1ccccc1C(=O)N/C(=C/c1ccc(Br)cc1)C(=O)NCCCn1ccnc1 | -7% | 14% | 0% | -19% | -37% | 26%
CCc1nnc(NC(=O)/C=C/c2ccco2)s1 | -9% | -10% | 50µM* | -11% | 4% | 38%
CN(C)c1cccc(NC(=O)C2(C)CC2(Cl)Cl)c1 (centres undefined) | -9% | 11% | -3%[59 µM] | -25% | -11% | -5%
Cc1ccc(Nc2nc(NCc3ccco3)nc3nccnc23)cc1C | / | / | / | 12%[57.1 µM] | / | 10%[57 µM]
COc1ccccc1N(C)S(=O)(=O)c1ccc(C(=O)OCC(=O)NCCC2=CCCCC2)cc1 | 0% | 4% | -7% | 3% | 2% | 54%
COC(=O)CC1C(C)(C)C(=O)C2CC3=C(CC[C@]4(C)C3=CC(=O)OC4c3ccoc3)[C@@]1(C)C2=O (some centres undefined) | / | -4% | / | / | / | /
Cc1nc2cc(OC3(C)CCN(Cc4ccc(OC(F)(F)F)cc4)C3)ccc2s1 (centres undefined) | 0% | / | / | / | / | /
CCCN1C(=O)/C(=C\C=C2\N(CC)c3ccccc3C2(C)C)SC1=S | ? | -24% | / | 8.9µM* | 3.5µM* | ?
O=c1ccc(Cc2ccccn2)n[nH]1 | -7% | -8% | ? | -8% | 9% | 31%
